# GIRK2 act: GIRK2 channel activators by thallium flux | HEK293 GIRK2/NPY4 cells, thallium flux fluorescence | activation (% efficacy), % for hits at 37.5 µM | 34,000 tested, under 10 active | AID 1259324;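 active = primary screen hit, no activity in plain HEK293 cells, and in GIRK2-only cells above 5% efficacy rising with concentration; inactive = the rest, including fluorescent compounds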;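 note: efficacy is normalized control-subtracted fluorescence 15 s after thallium addition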
# GluA2 TARP mod: GluA2-stargazin AMPA receptor complex modulation | O88602+P19491 | HEK293 GluA2+stargazin, membrane potential dye (FDSS), glutamate EC50; hits were called plate by plate, in both directions | calls only at 30 µM | 40,000 compounds, 3.5% hits | AID 1259245;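 active = any of four per-well response measures lying three or more SD from its plate-wide compound average, in either direction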
# Active calls of the source: *; i = inactive; · = no result shown; + = active, no number; ! = a repeat was not active. Many of the other results were omitted from the sample, so hits are more common in it than they were.
SMILES,GIRK2 act,GluA2 TARP mod
COC(=O)C(C)n1c(C)c(C)n2c3c(=O)n(C)c(=O)n(C)c3nc12 (stereo not drawn),i,+
COc1cccc(N2CC(C(=O)Nc3cc(C)nn3-c3nc(-c4ccccc4)cs3)CC2=O)c1 (stereo not drawn),i,·
CCOC(=O)c1ccccc1NC(=O)CN1CCC(c2nnc(-c3ccco3)o2)CC1,i,+
Cc1cc(C)c(S(=O)(=O)NC(C)C)cc1N(C)S(=O)(=O)c1ccccc1,·,+
COc1ccc(-c2noc(Cn3ccn4nc(-c5ccc(Cl)cc5)cc4c3=O)n2)c(OC)c1,i,i
Cc1cc(-c2nnc(NC(=O)c3cc4ccccc4o3)o2)nn1C,i,i
COc1ccc(OC)c(S(=O)(=O)NCCCn2nc(-c3cccs3)ccc2=O)c1,i,i
Cn1c(=O)c2c(nc(N3CCOCC3)n2CCSc2ncccn2)n(C)c1=O,·,+
COc1ccccc1S(=O)(=O)NCCn1nc(-c2ccccn2)n(C)c1=O,i,i
O=C(/C=C/c1cccc([N+](=O)[O-])c1)N(CCN1CCOCC1)c1nc2ccc(F)cc2s1,·,+
O=C(c1ccc([N+](=O)[O-])s1)N(CCN1CCOCC1)c1nc2c(F)cccc2s1,i,i
Cn1c(=O)c(C(=O)NCCc2ccc(S(N)(=O)=O)cc2)cc2cccnc21,i,i
O=C(Nc1ccc(-c2ccc(N3CCOCC3)nn2)cc1)Nc1ccccc1F,i,i
COc1cc(NC(=O)Nc2cccc(N3CCCS3(=O)=O)c2)cc(OC)c1OC,i,i
CNS(=O)(=O)c1ccc(C(=O)Nc2cccc(C(F)(F)F)c2)o1,i,+
C=CCn1c(N)c(S(=O)(=O)c2ccccc2)c2nc3ccccc3nc21,i,i
Cc1cnc2c(c1SCCN1CCCCC1)c(=O)n(C)c(=O)n2C,i,+
CCOc1ccc(Cl)cc1S(=O)(=O)N1CCCC(C)C1 (stereo not drawn),·,+
C=CCNC(=O)CC1Nc2cc(C)c(C)cc2NC1=O (stereo not drawn),i,·
Cc1ccc(C(CNS(=O)(=O)c2ccc3c(c2)OCCO3)N(C)C)cc1 (stereo not drawn),·,i
CC(C)c1nnc(C2CCN(S(=O)(=O)c3cccnc3)CC2)o1,i,i
COc1ccc(-c2ccc(N3CCC(C(=O)NCCc4c[nH]c5ccccc45)CC3)nn2)cc1,i,+
CCNC(=O)CSc1nc(-c2ccccc2)c(NC(=O)C(C)(C)Oc2ccc(Cl)cc2)s1,i,+
CCOc1ccc2nc(N(Cc3ccncc3)C(=O)/C=C/c3cccc([N+](=O)[O-])c3)sc2c1,i,i
COc1ccc(Cl)cc1NC(=O)CC(C)n1nc(C)c(C(C)=O)c1C (stereo not drawn),i,i
SMILES,GIRK2 act,GluA2 TARP mod
COC(=O)c1ccc(C(=O)Nc2nnc(-c3cc(C)n(C)n3)o2)cc1,i,i
O=C(Nc1ccc([N+](=O)[O-])cc1)C1CCCN(c2ccc(-c3ccccc3)nn2)C1 (stereo not drawn),i,i
COCCNc1oc2c(c1-c1ccc(OC)cc1)c(=O)oc1c(C)cccc12,i,i
Cc1ccc(N2C(=O)CCS2(=O)=O)cc1S(=O)(=O)NCCc1c[nH]c2ccccc12,i,i
CCCC(=O)NCc1cc(-c2nn(C)c(=O)c3ccccc23)ccc1OC,·,i
CSc1cccc(NC(=O)c2n[nH]c3ccccc23)c1,i,i
CCCc1ccc(S(=O)(=O)Nc2ccc3c(c2)N(C(=O)C(C)(C)C)CC3)cc1,i,+
CCn1nnc2c(N3CCN(C(=O)c4ccco4)CC3)ncnc21,i,i
COc1ccc(NC(=O)CSc2nc3ccccc3nc2N2CCOCC2)cc1,i,i
CCCc1c(C(=O)Nc2cc(OC)ccc2OC)nnn1-c1ccccc1,i,i
CCOc1cc(C)ccc1S(=O)(=O)N1CCCCC1,·,i
COc1cc(N2CCN(C(=O)c3cc(Cl)ccc3OC)CC2)nc(OC)n1,i,i
CCCc1cc(NCC2CCCO2)n2c(nc3ccccc32)c1C#N (stereo not drawn),i,+
O=C(Nc1nnc(Cc2cccs2)o1)c1cc2ccccc2oc1=O,i,+
CCc1ccc(NC(=O)N2CCN(c3ccc(Nc4ccccn4)nn3)CC2)cc1,·,i
CCC(=O)Nc1sc2c(c1-c1nc3ccccc3s1)CCN(Cc1ccccc1)C2,·,i
O=C(NCC1CCN(C(=O)c2ccncc2)CC1)C(=O)NCC(F)(F)F,i,i
Cc1cc(C(=O)Nc2cccc3c2C(=O)NC3=O)on1,i,+
Cc1cc(C)c(NC(=O)C2(c3cccs3)CCOCC2)c(C)c1,i,i
COc1ccc(-c2nnc(-c3ccncc3)o2)cc1OC,·,+
COc1ccc(S(=O)(=O)NCC(c2ccsc2)N(C)C)cc1Cl (stereo not drawn),i,i
O=S(=O)(NCCOc1ccc(-c2ccc(F)cc2)nn1)c1ccc(Br)cc1,i,+
Cc1cc(NC(=O)C(=O)NCC2CCCO2)no1 (stereo not drawn),·,i
O=C1/C(=C/c2cccs2)Oc2cc(O)ccc21,·,+
CC1Cc2c(NC(=O)c3ccc([N+](=O)[O-])o3)nn(C)c2NC1=O (stereo not drawn),i,i
SMILES,GIRK2 act,GluA2 TARP mod
Cc1cn2c3c(=O)[nH]c(=O)n(C)c3nc2n1CCCN1CCOCC1,i,+
CC(C)N(CC#CCNS(=O)(=O)c1cc(F)ccc1F)C(C)C,·,i
COc1ccc(S(=O)(=O)NCC#CCN(C(C)C)C(C)C)cc1OC,·,i
O=C(NCCN1CCOC(c2ccccc2)C1)C(=O)NC1CCCC1 (stereo not drawn),i,·
COc1ccccc1N1CCN(S(=O)(=O)c2ccc(F)c(C(=O)Nc3ccc(Cl)cc3)c2)CC1,·,+
CCOc1ccc(C(=O)Nc2sc3c(c2-c2nc4ccccc4s2)CCN(CC)C3)cc1,·,i
CCOc1ccccc1NC(=O)CSc1nnnn1-c1cccc(C)c1,i,+!
Cc1ccc(-n2nc3c(c2-n2cccc2)CN(C(=O)c2cnccn2)C3)cc1C,100%*,i
Cn1c(=O)c2cc(C(=O)NCc3ccccc3)sc2n(C)c1=O,i,i
CCc1cccc2sc(NC(=O)CS(=O)(=O)Cc3ccccc3)nc12,i,i
Cc1ccc(Nc2cc(C)nc(N3CCN(C(=O)COc4ncccn4)CC3)n2)cc1,i,+
CC(c1ccccc1)n1c(N2CCCCCC2)nc2c1c(=O)n(C)c(=O)n2C (stereo not drawn),i,+
CCOc1ccc(S(=O)(=O)N2CCN(c3ccc(-c4cccnc4)nn3)CC2)cc1,i,i
CCOc1ccc(S(=O)(=O)Nc2ccc(N3CCCC3=O)cc2)cc1,i,i
CCc1ccc(S(=O)(=O)N2CCN(Cc3nnnn3-c3ccc(C)cc3)CC2)s1,i,i
CC(=O)Nc1cccc(NC(=O)C(=O)NCCCN(C)C)c1,·,+
O=C(Nc1ccc(OC(F)(F)F)cc1)c1ccc(S(=O)(=O)NCc2cccs2)o1,i,+
Cc1c(Cl)cccc1NC(=O)c1ccc(=O)n(Cc2cccc([N+](=O)[O-])c2)c1,i,i
COc1ccc(C2(CNS(=O)(=O)c3cccnc3)CCCC2)cc1,i,i
O=C(Nc1ccccc1OC(F)F)c1ccc(S(=O)(=O)N2CCCCCC2)cc1,·,i
O=c1cc(-c2ccccc2Cl)oc2ccc(Br)cc12,·,i
O=C(NCCCCN1CCOC(c2ccccc2)C1)C(=O)Nc1ccc(F)c(Cl)c1 (stereo not drawn),i,·
COc1ccc(S(=O)(=O)/N=C2/C=C(Nc3cccc(C)c3)C(=O)c3ccccc32)cc1,·,+

# Screening data (PubChem)
